Results reported in PubChem BioAssay AID485272 (The Scripps Research Institute Molecular Screening Center, 2010).
About 1,300 (0.39%) of roughly 330,000 compounds were called active.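 How the source made its calls: active means percent inhibition above a cutoff equal to the mean of all tested compounds plus 3 SD (cut at about 15% in these data); inactive means the rest.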 For the sample, actives were picked, then their nearest neighbours and some compounds at random.

Biological target: Protein-arginine deiminase type-4 (Homo sapiens) (UniProt Q9UM07)
Test: human PAD4 inhibitors, primary screen, biochemical, fluorescence polarization, 1536-well format (AID 485272);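 further: 0% = PAD4 with RCA probe and DMSO and 100% = probe without PAD4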
Conditions: recombinant PAD4, RCA probe fluorescence polarization; at 6.36 µM; active compounds read high

Protein-arginine deiminase type-4 (Homo sapiens), sequence (Q9UM07 whole entry, looked up): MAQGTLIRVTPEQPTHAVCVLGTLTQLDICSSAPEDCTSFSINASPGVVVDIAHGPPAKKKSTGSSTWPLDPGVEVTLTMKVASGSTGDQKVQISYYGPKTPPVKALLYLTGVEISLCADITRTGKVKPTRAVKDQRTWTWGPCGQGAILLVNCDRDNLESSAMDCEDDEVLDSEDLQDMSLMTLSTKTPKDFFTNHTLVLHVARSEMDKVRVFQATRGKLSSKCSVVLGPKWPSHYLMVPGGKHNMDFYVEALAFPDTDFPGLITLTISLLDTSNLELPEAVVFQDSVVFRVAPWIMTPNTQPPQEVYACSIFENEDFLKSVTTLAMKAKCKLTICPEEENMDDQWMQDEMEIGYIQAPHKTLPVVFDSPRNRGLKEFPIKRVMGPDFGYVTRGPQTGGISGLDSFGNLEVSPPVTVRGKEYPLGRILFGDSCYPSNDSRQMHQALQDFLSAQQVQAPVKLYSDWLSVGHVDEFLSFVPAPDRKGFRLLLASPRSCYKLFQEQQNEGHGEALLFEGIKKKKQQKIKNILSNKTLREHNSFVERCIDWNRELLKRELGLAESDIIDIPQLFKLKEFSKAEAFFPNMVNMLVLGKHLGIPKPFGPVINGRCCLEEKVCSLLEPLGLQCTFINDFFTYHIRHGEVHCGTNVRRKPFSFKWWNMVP

inhibition, inactive:
Cc1cc(C)n(-c2nnc(C)n2NC(=O)c2cccc(Cl)c2)n1 -3.56%, Nc1scc[n+]1Cc1cccc2cccnc12 -3.55%, COc1ccccc1N1CC(C(=O)NCCN2C(=O)S/C(=C\c3cccnc3)C2=O)CC1=O (stereo not given) 1.63%, C=C1CCC(N(O)c2cc(C)on2)C(=C)CCC2C1CC2(C)C (stereo not given) -6.2%, O=C(Nc1ccc2oc(-c3ccccc3F)nc2c1)c1ccco1 -5.36%, COc1ccc(S(=O)(=O)N(CC(=O)NCc2ccco2)c2ccc(F)cc2)cc1 -1.25%, Cc1c(C(=O)Nc2cccc(Cl)c2)cn2c(nc3ccccc32)c1C#N -8.49%, O=C(N1CCOCC1)N(Cc1ccccc1)c1ccccn1 -6.6%, COc1ccc(N2CCN(C3CC(=O)N(c4ccc5c(c4)OCCO5)C3=O)CC2)cc1 (stereo not given) -4.31%, CCN(C(=O)CSc1nc(N)cc(=O)[nH]1)C1CCS(=O)(=O)C1 (stereo not given) -0.69%, CCn1c(SCC(=O)Nc2sc(C)c(C)c2C#N)nnc1C1CC1 -2.74%, CO[C@H]1[C@@H]2C=CO[C@@H](O[C@H]3O[C@@H](CO)[C@H](O)[C@@H](O)[C@@H]3O)[C@@H]2[C@@]2(CO)O[C@@H]12 1.64%, CCOC(=O)c1c(N)nn(C(=O)c2ccccc2)c1-c1ccccc1 -9.18%, CC(=O)Nc1ccc(N2C(=O)CCC2=O)cc1C 1.44%, CN(C(=O)CN1C(=O)CCSc2ccc(S(=O)(=O)N3CCCC3)cc21)c1ccccc1 -3.61%, Oc1ccc(/C=N/N(Cc2ccccc2)c2ccccc2)cc1 2.9%, CCOC(=O)CSc1nncc2ccc(OC)c(OC)c12 -1.97%, COc1ccc(C2(O)C(=O)Nc3ccccc32)cc1 (stereo not given) 0.37%, CCCc1c(C)nc2c(Br)cccc2c1Cl 2.17%, CCCCCN(C(=O)CCC(=O)OCC(=O)NC1CCC(C)CC1)c1c(N)n(CCCC)c(=O)[nH]c1=O (stereo not given) -1.97%, Cn1cccc1/C=C1\SC(=S)N(NC(=O)c2ccc(Cl)cc2)C1=O -18.5%, O=C(CCNS(=O)(=O)c1ccc(Br)s1)NCc1ccccc1Cl -0.29%, O=C(O)c1ccc(COc2c(F)c(F)cc(F)c2F)o1 -4.92%, CCCCNC(=O)CCNC(=O)c1ccc(C(C)(C)C)cc1 2.29%, COC(=O)CCCC1=CC2=CC(=O)C(C)(OC(=O)c3cccs3)C(=O)C2=CN1CC(C)C (stereo not given) -1.01%, COc1ccc(OCc2ccc(-c3nc4ccccc4c(=O)n3N)o2)cc1 1.08%, CC(=O)Nc1ccccc1Sc1ccc2c3c(cccc13)C(=O)N(c1ccc(C)cc1)C2=O 1.13%, COc1cccc(-c2nc(CS(=O)CC(=O)NCc3ccc(F)cc3)c(C)o2)c1 (stereo not given) 0.77%, CS(=O)(=O)N(CC(=O)N1CCN(c2ccc(F)cc2)CC1)C1CCCCC1 -2.55%, COc1cccc(N2CC(NS(=O)(=O)c3cccs3)CC2=O)c1 (stereo not given) -3.8%, CONc1nc2nonc2nc1NOC -1.87%, Cc1c2cnn(CC(=O)NCc3ccccn3)c(=O)c2c(C)n1Cc1ccc(Cl)cc1 1.37%, Cc1cc(C(=O)CSc2nc(N)cc(=O)[nH]2)c(C)n1-c1cccc(F)c1 3.24%, COc1ccc(-c2cc(C(=O)NCCCN3CCOCC3)no2)cc1 -1.77%, CC(C)N(Cc1ccccc1)C(=O)COC(=O)c1ccccc1SCC(=O)N1CCCC1 -1.69%, NC(N)=N/N=C/c1ccc(OCc2ccc(Cl)cc2Cl)cc1 -4.09%, O=C(NCCc1ccc(F)cc1)c1n[nH]c2ccccc12 -0.12%, COc1cccc(NC(=O)C2C(c3ccccc3)C2(Cl)Cl)c1 (stereo not given) -7.27%, COc1ccc(NC(=O)c2ccccc2[N+](=O)[O-])cc1OC 0.28%, Cn1c(SCC(=O)Nc2nccs2)nnc1-c1cccnc1 0.78%, CCCC1=Nc2cc(C(=O)NCc3ccco3)ccc2Sc2ccccc21 -2.78%, O=C(O)C1=NN(c2c(F)c(F)cc(F)c2F)C(=O)CC1 0.4%, COc1ccc(-c2nc(CS(=O)CC(=O)NCc3ccccc3)c(C)o2)cc1OC (stereo not given) 6.4%, CC(C)Oc1ccc(S(=O)(=O)N2CCOCC2)cc1NC(=O)C1CSC2(C)CCC(=O)N12 (stereo not given) -1.2%, CCC(C)NC(=O)Cn1nc(C(F)(F)F)c2c1CCC2 (stereo not given) 0.61%, C[N+](C)(C)CCOP(=O)([O-])OC[C@H](O)CO 0.71%, CC(C)CNC(=O)C(=O)Nc1ccc(N(C)C)cc1 -0.08%, CCCN1CC=C2C(C#N)=C(N)C(C#N)(C#N)C(c3cc(OC)ccc3OC)C2C1 (stereo not given) -2.45%, COc1ccc(S(=O)(=O)N2CCOCC2)cc1NC(=O)CSc1nnc(NC2CC2)s1 -2.8%, N#CCCN(C(=O)COC(=O)C1CCN(c2ccc(C(F)(F)F)cn2)CC1)c1ccc(F)cc1 -2.71%, O=C(CN1CCCCCC1)Nc1ccc(Br)cc1[N+](=O)[O-] 0.42%, Cc1ccc(C2CC(c3cccc(NS(C)(=O)=O)c3)=NN2S(C)(=O)=O)cc1 (stereo not given) -2.1%, N#C/C(=C(/O)Cc1cccc2ccccc12)c1nc2ccccc2s1 -0.3%, COc1ccccc1OCCCCCCN1CCN(C)CC1 -0.69%, COc1ccccc1NC(=S)NC(=O)C(C)C -0.01%, CCC(CO)Oc1cc(NC(=O)c2cccc3ccccc23)c2ncn(C(C)C)c2c1 (stereo not given) -7.37%, COc1ccc(-n2c(C)cc(C(=O)CN3C(=O)NC4(CCc5ccccc54)C3=O)c2C)cc1 (stereo not given) 1.38%, CC(=O)c1ccc(S(=O)(=O)NCc2nnnn2-c2ccccc2)cc1 7.61%, O=C(CSc1nc2ccccc2c(=O)n1-c1ccc(F)cc1)NC1CC1 1.54%, Cc1[nH]nc(-c2ccc(OCc3cnn(-c4ccccc4)c3)cc2O)c1Oc1ccc(Cl)cc1 -2.55%, O=S(=O)(Cc1cc(Cl)nc(-c2cccnc2)n1)c1ccccc1 -1.95%, COC(=O)C1=C(C)NC(=S)NC1c1ccc(OCC(=O)N2CC(C)OC(C)C2)c(OC)c1 (stereo not given) -1.31%, COC(=O)c1ccc(NC(=O)CSc2nncn2-c2cccnc2)cc1 6.18%, Cc1nn(C)cc1C(=O)c1ccccc1 -3.44%, O=C(NCC1CCCO1)c1ccc2ccccc2n1 (stereo not given) 0.05%, NNC(=O)c1oc2nc(-c3ccccc3)cc(-c3ccco3)c2c1N -6.02%, O=C1CCCC2=C1C(c1cccs1)n1nc(SCc3ccccc3)nc1N2 (stereo not given) -0.55%, O=C(Nc1ccc(S(=O)(=O)N2CCCCCC2)cc1)c1c(F)cccc1F -3.98%, C/C(=N\NC(=O)c1ccoc1C)c1ccccc1O -6.31%, O=C(CN1C(=O)CCS(=O)(=O)c2ccccc21)NCc1ccc(F)cc1 -1.88%, COC(=O)c1ccc(CN2CCCC(C(=O)Nc3cccc(-n4cnnn4)c3)C2)cc1 (stereo not given) -3.14%, CCOc1ccc(S(=O)(=O)N2CCC(C(=O)NCc3ccccn3)CC2)cc1Cl -2.62%, C=CCN(C(=O)Nc1ccc2c(c1)nc(C)n2C)c1ccccc1 2.79%, CCc1ccc2c(c1)C1(NN=C(c3ccccc3)S1)C(=O)N2 (stereo not given) -9.11%, CC1(OC(=O)CCc2ccccc2)C(=O)C=C2C=C(c3ccc(C#N)cc3)N(CCc3ccccn3)C=C2C1=O (stereo not given) -12.6%, O=C(N/C(=C\c1ccc([N+](=O)[O-])cc1)C(=O)N1CCCCC1)c1ccco1 2.37%, Cn1c(=O)cc(OCC(=O)N2CCN(c3ccccc3F)CC2)c2ccccc21 -3.43%

inhibition, active:
Cc1nn(C(=O)c2ccoc2C)c(N)c1-c1ccccc1 17.4%, CCCCNC(=O)Nc1c(C)cc(SC#N)cc1C 39.1%, Cc1cc(O)ccc1-c1cnc2ccccc2n1 28.5%, Nc1ccc(Nc2ccccc2)cc1 20.8%, O=C(CN1CCCCCC1)Nc1ccc(Br)cc1Br 129%, CN(C)S(=O)(=O)c1cccc(-c2nn(-c3ccccc3)cc2/C=C2\SC(=S)N(CC(=O)O)C2=O)c1 29.1%, Cc1ccn2cc(-c3nonc3C)cc2c1 15.3%, COc1ccc(C2NC(=S)NC3=C2CCc2ccccc23)cc1OC (stereo not given) 19.6%, O=C(CCn1c(SCC(=O)c2ccccc2)nc2ccccc2c1=O)NCc1ccc(F)cc1 67.8%, CN(C)c1ccc(N/C=C/C(=O)C(F)(F)F)cc1 38.9%, O=c1[nH]n(-c2ccc([N+](=O)[O-])cc2)c(=O)c2ccccc12 31.3%, O=C(Nc1ccccc1Cl)/C(Cl)=C(\Cl)S(=O)c1ccccc1 (stereo not given) 16.5%, O=C(NCC1CCCO1)c1cc2c([nH]c3ccccc32)c(-c2ccc(F)cc2)n1 (stereo not given) 66.5%, COc1cccc(NC(=O)C2c3cc(OC)c(OC)cc3C(=O)N(C)C2c2cccnc2)c1 (stereo not given) 69.3%, CCCCNC(=O)C1(c2ccc(OC)cc2)CCOCC1 26.1%, O=C1Nc2ccccc2C12Nc1ccccc1S2 (stereo not given) 21.3%, Oc1ccc(N=Cc2c(O)ccc3ccccc23)cc1 69.9%, C=CCN(C(=O)Nc1ccc2oc(C)nc2c1)c1ccccc1 39.8%
